Rows were chosen to be rich in hits. Some 2.5% of all compounds tested hit in one or more screens of this group.
FH mod: Identification of activators of human fumarate hydratase by quantitative high-throughput screening; FH coupled MDH/diaphorase resazurin fluorescence, 15 min; Potency, µM (titrated, usually from 79.9 µM), without a hit: at the highest dose activity change, negative = inhibition, most hits filed as inhibitors; 0.22% of 54,000 active; also: potency is read from the fitted curve at half-maximal effect; % is scaled to controls: 0 for no effect and ±100 for the full control effect; the screen sought activators but most active calls are inhibition curves; nearly all actives have a fitted effect of over 45% in size
HTT-AS promoter: Primary qHTS for Identification of Small Molecule Activators of Huntingtin-Antisense Promoter Activity; AID 1508624, 2021; 0.24% of 48,000 active; HEK293 HTT-AS promoter firefly luciferase reporter, 24 h; response scale: percent change from vehicle, -100% = no light; Potency, µM (top dose mostly 57.5 µM), without a hit: top-dose activity change, positive = activation, hits mostly activators; also: potency is read from the fitted curve at half-maximal effect; nearly all actives have a fitted effect of over 55% in size
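Firefly luciferase readout (Dual-Glo, 10 min RT) after 24 h, 37 °C compound exposure (final up to 57.5 uM) of HEK293 reporter cells cultured 24 h beforehand; PTC124 at 50 uM final as control inhibitor; activity scaled vehicle 0%, zero RLU -100%.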
HTT promoter inh: Primary qHTS for Identification of Small Molecule Inhibitors of Huntingtin Promoter Activity. AID 1508623, 2021. HEK293 HTT promoter firefly luciferase reporter, 24 h. Potency, µM (series often up to 57.5 µM), for the others: at the highest dose activity change, negative = inhibition, most hits filed as inhibitors. 0.93% of 48,000 active; also: potency is read from the fitted curve at half-maximal effect; nearly all actives have a fitted effect of over 50% in size
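Firefly luciferase readout (Dual-Glo, 10 min RT) after 24 h, 37 °C compound exposure (final up to 57.5 uM) of HEK293 reporter cells cultured 24 h beforehand; PTC124 at 50 uM final as control inhibitor; activity scaled vehicle 0%, zero RLU -100%.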
NTMT1 inhibitor: Primary qHTS for Inhibitors of N-terminal methyltransferase 1 (NTMT1): MTaseGlo Assay; 2.5% of 59,000 active; N-terminal Xaa-Pro-Lys N-methyltransferase 1 (Homo sapiens), Q9BV86; NTMT1 MTase-Glo SAH luminescence, purified enzyme; Potency, µM (highest dose often 114 µM), inactives show at the top dose activity change, negative = inhibition, hits mostly inhibitors; AID 1645870, 2021;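 also: potency is read from the fitted curve at half-maximal effect; plate controls were DMSO vehicle for no effect and no enzyme for full effect; nearly all actives have a fitted effect of over 65% in size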
GALK inhibitor: qHTS Assay for Inhibitors of Human Galactokinase (GALK): NCGC Sytravon Library Screen. recombinant GALK, Kinase-Glo ATP luminescence, 1 h. Potency, µM (series often up to 57.5 µM), without a hit: top-dose activity, negative = inhibition, actives largely listed as inhibitors. 44,000 tested, under 10 active. AID 1347072, 2019;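 also: plate controls were full GALK reaction for no effect and reaction lacking GALK for full effect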
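Human GALK (5 nM) was incubated with 35 uM ATP and 100 uM galactose in 20 mM HEPES pH 8.0 with MgCl2, NaCl, DTT and BSA for 1 h at room temperature. Remaining ATP was measured by Kinase-Glo Plus luminescence.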
Sfp qHTS opt: qHTS Assay for Inhibitos of Bacillus subtilis Sfp phosphopantetheinyl transferase (PPTase): Chemistry Optimization Followup. shares compounds with NTMT1 inhibitor. 78% of 230 active. AID 540350, 2011. purified Sfp PPTase enzyme activity, qHTS. Potency, µM (top dose mostly 114 µM), for inactives: at the top dose activity change, negative = inhibition, actives largely listed as inhibitors
Bsub HM489 growth: qHTS for Inhibitos of Bacillus subtilis Sfp phosphopantetheinyl transferase (PPTase): Chemistry Optimization Followup in B. Subtilis HM489. shares compounds with NTMT1 inhibitor. B. subtilis HM489 (acpS-) growth, BacTiter-Glo, 5 h. Potency, µM (titrated, usually from 114 µM), inactives show at the top dose activity change, negative = inhibition, most hits filed as inhibitors. 50% of 220 active. AID 540353, 2011
Sfp gel opt: Gel-Based Assay for Inhibitos of Bacillus subtilis Sfp phosphopantetheinyl transferase (PPTase): Chemistry Optimization Followup; purified Sfp PPTase, gel-based product detection; shares compounds with NTMT1 inhibitor; 54% of 220 active; Potency, µM (top dose mostly 250 µM), inactives show at the top dose activity change, negative = inhibition, hits mostly inhibitors
Sfp inh gel: qHTS Assay for Inhibitors of Bacillus subtilis Sfp phosphopantetheinyl transferase (PPTase): Gel Based Assay; Potency, µM (doses to about 250 µM), without a hit: at the highest dose activity change, negative = inhibition, usual class: inhibitors; purified Sfp PPTase, gel-based product detection; 90% of 45 active; shares compounds with NTMT1 inhibitor
Sfp inh SAR2: qHTS Assay for Inhibitors of Bacillus subtilis Sfp phosphopantetheinyl transferase (PPTase): SAR Round 2; purified Sfp enzyme, PPTase activity, qHTS; 87% of 230 active; Potency, µM (doses to about 57.1 µM), inactives show top-dose activity change, negative = inhibition, actives largely listed as inhibitors; shares compounds with NTMT1 inhibitor
hGST A1-1 inh: qHTS Assay for Inhibitors of Bacillus subtilis Sfp phosphopantetheinyl transferase (PPTase): SAR in hGST A1-1. shares compounds with NTMT1 inhibitor. hGST A1-1 enzyme activity counter-screen, qHTS. Potency, µM (titrated, usually from 114 µM), for inactives: at the top dose activity change, negative = inhibition, usual class: inhibitors. 55 tested, under 10 active. AID 602391, 2012
HSD17B4 counter: Extended Characterization of HPGD Inhibitors: Counterscreen Against HSD17b4 | shares compounds with NTMT1 inhibitor | purified HSD17B4, estradiol/NAD+, NADH fluorescence | Potency, µM (series often up to 57.1 µM), for inactives: at the top dose activity change, negative = inhibition, hits mostly inhibitors | 10% of 230 active | AID 743187, 2013
ALDH1A1 inh: Extended Characterization of HPGD Inhibitors: Counterscreen Against ALDH1A1; shares compounds with NTMT1 inhibitor; recombinant ALDH1A1, NADH fluorescence, propionaldehyde/NAD+; Potency, µM (top dose mostly 57.1 µM), inactives show at the top dose activity change, negative = inhibition, usual class: inhibitors; 93% of 230 active; AID 743195, 2013
Target sequence (P00352 whole entry, looked up): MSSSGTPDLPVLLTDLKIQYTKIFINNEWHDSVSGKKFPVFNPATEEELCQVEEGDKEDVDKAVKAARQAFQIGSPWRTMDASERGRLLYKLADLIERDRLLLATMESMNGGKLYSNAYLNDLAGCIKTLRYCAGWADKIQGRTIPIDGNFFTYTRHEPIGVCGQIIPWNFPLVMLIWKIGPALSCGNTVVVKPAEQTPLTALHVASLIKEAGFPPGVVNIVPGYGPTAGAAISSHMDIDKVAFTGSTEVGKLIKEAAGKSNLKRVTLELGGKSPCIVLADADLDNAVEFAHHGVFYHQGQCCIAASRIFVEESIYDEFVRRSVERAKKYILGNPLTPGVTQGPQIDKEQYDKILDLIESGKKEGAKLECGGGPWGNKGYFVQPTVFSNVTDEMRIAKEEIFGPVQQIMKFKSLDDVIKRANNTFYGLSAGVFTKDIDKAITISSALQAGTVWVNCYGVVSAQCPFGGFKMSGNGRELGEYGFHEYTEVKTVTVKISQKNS
Starred values were filed as active, the others as inactive; [ ] = another dose, or the depositor's remark. Calls follow the shape of the dose curve; as a rule, active = well fitted curve in the direction sought with a large enough effect; inconclusive = small, poorly fitted or top-dose-only effect, or another doubt; inactive = no such curve, though single readings can be large; an effect the other way counts as inactive or inconclusive.

For CC(Cc1ccccc1)C(=O)Nc1ccc(Cl)cc1C(=O)O (stereo unspecified) the results were NTMT1 inhibitor 18%, Sfp inh SAR2 -20%, hGST A1-1 inh inconclusive, HSD17B4 counter 24µM* and ALDH1A1 inh 24µM*.
For Cc1cc(C)nc(NC(=S)N2CCN(c3cc(Cl)c(Cl)c(Cl)c3)CC2)c1 the results were NTMT1 inhibitor inconclusive, Sfp qHTS opt 1.5µM*, Bsub HM489 growth 8%, Sfp gel opt 10µM*, Sfp inh SAR2 0.36µM*, HSD17B4 counter -8% and ALDH1A1 inh 6.1µM*.
Cc1ccnc(NC(=S)N[C@@H]2CCN(c3cccc(C(F)(F)F)c3)C2)c1 was read as NTMT1 inhibitor 16%, Sfp qHTS opt inconclusive, Bsub HM489 growth inconclusive, Sfp gel opt 19%, Sfp inh gel 0%, Sfp inh SAR2 inconclusive, hGST A1-1 inh inconclusive, HSD17B4 counter 9% and ALDH1A1 inh 24µM*.
`Cc1ccc(-c2cc(C(=O)NC3CCCCC3)c3ccccc3n2)cc1C` gave NTMT1 inhibitor -5%.
`Cc1cc(C)cc(NC(=O)c2cc(S(=O)(=O)N3CCCCCC3)cn2C)c1` gave FH mod -3%, HTT-AS promoter -13%, HTT promoter inh -9%, NTMT1 inhibitor 13% and GALK inhibitor 1%.

Assay outcomes from PubChem BioAssay.
